Compound activity as filed in PubChem BioAssay.
GPR151 activ = activators of human GPR151, primary screen, cell-based, PathHunter beta-arrestin, luminescence; G-protein coupled receptor 151 (Homo sapiens), Q8TDV0; 650,000 compounds, 1% hits; AID 1508602, 2020; activation, % at 11.2 µM; PathHunter beta-arrestin GPR151 cells; in the data active means activation above about 4.9%;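 further: 0% = median of compound wells and 100% = cells with positive control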
Target sequence (Q8TDV0 whole entry, looked up): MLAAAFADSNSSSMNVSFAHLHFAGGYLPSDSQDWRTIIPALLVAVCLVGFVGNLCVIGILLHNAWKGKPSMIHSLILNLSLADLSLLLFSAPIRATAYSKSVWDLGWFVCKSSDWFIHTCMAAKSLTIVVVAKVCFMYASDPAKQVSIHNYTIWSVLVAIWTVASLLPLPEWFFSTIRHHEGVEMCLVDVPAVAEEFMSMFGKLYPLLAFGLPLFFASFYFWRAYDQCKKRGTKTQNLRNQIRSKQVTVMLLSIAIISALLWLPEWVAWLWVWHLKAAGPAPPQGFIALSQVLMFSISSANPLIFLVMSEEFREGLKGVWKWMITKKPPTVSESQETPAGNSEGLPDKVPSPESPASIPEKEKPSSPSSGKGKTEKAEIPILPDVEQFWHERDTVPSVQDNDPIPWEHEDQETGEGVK
MITF primary = MITF inhibitors, primary screen, biochemical, AlphaScreen, human; AlphaScreen MITF homodimerization, bead proximity signal; inhibition, % at 2.6 µM; 650,000 compounds, 0.91% hits; AID 1259374, 2018; in the data active means inhibition above about 50%;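 further: 0% = vehicle wells with protein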
TEAD-YAP inh = TEAD-YAP interaction inhibition, primary screen, TEAD-YAP interaction inhibitor project, luminescence, HEK-TIYL cells; TEAD-Gal4/YAP UAS-luciferase luminescence; inhibition, % at 9.12 µM; 640,000 compounds, 1.4% hits; in the data active means inhibition above about 32%;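 further: 0% = median of test compound wells and 100% = reference inhibitor wells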
FBW7 activator = FBW7 E3 ligase activators, primary screen, biochemical, AlphaScreen, human; F-box/WD repeat-containing protein 7 (Homo sapiens), Q969H0; AlphaScreen FBW7–phospho-cyclin E peptide binding, activator screen; normalized activity (activation), % at 26.1 µM; 650,000 compounds, 0.13% hits; AID 1259310, 2017; in the data active means normalized activity above about 1.9%;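 further: purified mutant Fbw7 with reduced substrate affinity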
* = called active by the depositor; / = not tested or not shown; ! = repeats disagree. Rows were chosen to be rich in hits. Some 3.4% of all compounds tested hit in one or more screens of this group.

SMILES | GPR151 activ | MITF primary | TEAD-YAP inh | FBW7 activator
Cc1ccc(S(=O)(=O)NC2(C(F)(F)F)NC(=O)N(c3ccc(Cl)cc3)C2=O)cc1 (stereo not drawn) | 0 | -1 | -5 | 0
CN(CC(=O)Nc1ccc(F)cc1)C(=O)CCl | -3 | 16 | 42* | 0
COc1ccc(/C=C2\SC(=Nc3cccc4ccccc34)NC2=O)c(OC)c1 | -1 | 15 | 59* | 0
O=C(c1ccc2ccccc2n1)N(Cc1ccccc1)C1(C(=O)Nc2ccccc2)CCCCC1 | -2 | 0 | 0 | 0
COc1cc(NC(=O)COC(=O)c2cc(O)[nH]c(=O)c2)c(C)cc1[N+](=O)[O-] | 1 | 14 | 6 | 0
O=C1CCC(=O)N1CN1CCN(c2ccc(F)cc2)CC1 | 3 | 15 | -10 | 1
CCN(CC)C(=O)Sc1nc2ccccc2s1 | -6 | 25 | 44* | 0
CC(C)(C)c1nnc(Nc2ccccc2Cl)[nH]c1=O | 0 | -1 | 0 | 0
Cc1ccc(-c2csc(NC(=O)c3ccccc3C(=O)O)n2)cc1 | 0 | 7 | -6 | 0
c1ccc(-c2nc(NC3CCCCC3)cc(-c3cccnc3)n2)nc1 | -1 | 19 | 69* | -1
CCOC(=O)c1[nH]c(C)c(C(=O)Nc2cc(Cl)ccc2C)c1C | 0 | -10 | 47* | 0
O=C(CCC(=O)Nc1ccc(Cl)cc1)Nc1ccc(Cl)cc1 | -1 | -9 | 1 | 0
Cc1ccc2nc(C)c(C(=O)NN=C3CCCCCC3)n2c1 | 1 | -5 | 58* | 0
Cc1ccc(NC(=O)CSc2nc3ccccc3c(=O)n2NC(=O)c2ccc(F)cc2)cc1Cl | -4 | 9 | 57* | 1
C/C(=N/Nc1nc(-c2ccccc2)cs1)C(C)(C)C | 0 | 4 | 61* | 0
Cc1cnc2c(c1NCCCN(C)C)c(=O)n(C)c(=O)n2C | 3 | 1 | 36* | 0
Cc1ccc(NC(=O)CCS(=O)(=O)c2ccc3c(c2)n(C)c(=O)c(=O)n3C)cc1C | 4 | 2 | 13 | 0
COc1ccc(NC(=O)/C(C#N)=C\c2ccc(N(C)C)o2)cc1 | 2 | -16 | 33* | 0
O=C(OCCN1C(=O)c2cccc3c(N4CCOCC4)ccc(c23)C1=O)c1ccc(S(=O)(=O)N2CCOCC2)cc1 | 0 | 2 | 4 | 0
O=C1CCCC2=C1C(c1cccc([N+](=O)[O-])c1)Nc1ccc(C(=O)c3ccccc3)cc1N2 (stereo not drawn) | 2 | 8 | 54* | 0
CC(=O)Nc1ccc(Nc2nc(NCCCN3CCCC3=O)nc3c2ncn3C2CCCCC2)cc1 | -3 | -3 | -11 | 0
O=C1CCCN1CCCNc1nc(NC2CC2)c2ncn(-c3ccsc3)c2n1 | 3 | 8 | 34* | 0
Cc1cccc(CNCCC2CCC(=O)N2Cc2cc(F)ccc2C)c1 (stereo not drawn) | 0 | 4 | 6 | 1
O=C(Cc1nc2ccccc2[nH]1)N1CCCC1 | 1 | -6 | -3 | 0
COc1ccc(NC(=O)c2sc3nc4c(cc3c2N)C(=O)CCC4)c(OC)c1 | 1 | 13 | 15 | 0
SMILES | GPR151 activ | MITF primary | TEAD-YAP inh | FBW7 activator
COc1ccc(/C=C2\SC(=Nc3ccccc3)NC2=O)c2ccccc12 | 2 | 10 | 63* | 0
COc1ccc(C)cc1NC(=O)C(C)c1ccccc1 (stereo not drawn) | 0 | -5 | -12 | 0
Oc1ccccc1N1CCN(c2ncnc3sccc23)CC1 | -2 | 0 | 56* | 0
O=C1CCCC2=C1C(c1cccc(Cl)c1)Nc1ccc(C(=O)c3ccccc3)cc1N2 (stereo not drawn) | 0 | 4 | 70* | 0
C[C@H]1NC(=O)[C@H]2CN(C(=O)c3ccc(Cl)cc3)CCN2C1=O | 1 | -11 | 3 | 0
Cc1sc(NC(=O)CSc2nnnn2-c2ccccc2)nc1-c1ccccc1 | 0 | 5 | 9 | 0
Cc1cncc2cccc(NC3CCCNC3)c12 (stereo not drawn) | 1 | -2 | 94* | 0
CC(C)N(CCNc1nc(-c2ccc(N3CCN(C)CC3)cc2)nc2c1ncn2C(C)C)C(C)C | 0 | 13 | 39* | 0
NC(=S)N/N=C/c1cccc(/C=N/NC(N)=S)c1 | 0 | 9 | 2 | 0
COc1cccc2cc(C(=O)NCCCn3ccnc3)c(=O)oc12 | -1 | 13 | -8 | 0
Cc1ccccc1N1C(=O)CN(S(C)(=O)=O)CC1(C)C(=O)NC1CCCC1 (stereo not drawn) | 0 | 0 | 8 | 0
COCC[n+]1c(C)cc(/C=C2\Sc3ccccc3N2C)cc1C | 0 | -7 | 76* | 0
Cc1ccc(S(=O)(=O)Nc2ccccc2C(=O)Nc2nc3c(C)cccc3s2)cc1 | 0 | -18 | 46* | 0
Cc1cc(NC(=O)CCCC(=O)c2ccccc2)n[nH]1 | 3 | 9 | 47* | 0
CCCCCN1/C(=C\C=C\c2n(CCCC)c3cc(Cl)c(Cl)cc3[n+]2CCCCC)N(CCCC)c2cc(Cl)c(Cl)cc21 | -1 | 17 | 44* | 0
O=[N+]([O-])c1ccc(N/N=C/c2cccnc2)c([N+](=O)[O-])c1 | 3 | 10 | 5 | 0
C(=C\c1nc2ccccc2[nH]1)/c1ccccc1 | -10 | -7 | 80* | 0
Cc1cc(/C=c2\sc3nc4ccccc4n3c2=O)c(C)n1C1CCCC1 | 1 | 0 | 70* | 0
COc1ccc(/C(C)=N/Nc2nc(-c3cccnc3)nc3ccccc23)cc1OC | -2 | 24 | 33* | 0
Cc1ccc(C)c(OC2=NS(=O)(=O)c3cc([N+](=O)[O-])ccc32)c1 | 3 | -3 | 0 | 0
COc1ccc(CNC(=O)N2CCN(Cc3nc(-c4ccco4)cs3)CC2)cc1OC | 2 | 0 | 54* | 0
O=C(NNC(=O)c1ccco1)Nc1ccc(Cl)cc1Cl | -2 | -3 | -22 | 0
CCN1/C(=C/c2sc3ccccc3[n+]2CCO)Sc2ccccc21 | 2 | 21 | 38* | 1
CCOc1ccc2nc(N3CCC(C(=O)N4CCC(C(N)=O)CC4)CC3)sc2c1 | -1 | 1 | 19 | 0
COc1ccc(CCNc2ncnc3c2nc(Nc2ccc(N4CCOCC4)cc2)n3C(C)C)cc1 | 4 | 7 | 79* | 0
CC1CCC(C(C)C)C(OC(=O)CSc2nnnn2C)C1 (stereo not drawn) | 0 | -13 | -4 | 0
COc1ccc(/C(O)=C2/C(=O)C(=O)N(CCCn3ccnc3)C2c2ccc(C(C)C)cc2)cc1 (stereo not drawn) | -1 | 16 | 4 | 0
O=C(Nc1ccc(N2CCCCC2)cc1)c1cc([N+](=O)[O-])ccc1N1CCOCC1 | 0 | 11 | 7 | 0
O=c1oc2cc(Cl)c(O)cc2s1 | 1 | 19 | -2 | -1
COc1ccc(CN2CCN(C3CCN(Cc4ccccc4)CC3)CC2)cc1OCc1ccccc1 | -1 | 29 | 4 | 0
